Compound activity as filed in PubChem BioAssay.
In the library only some 3.9% were active in any assay of this set; here they are far more common.
NTMT1 inhibitor: NTMT1 methyltransferase inhibition; Q9BV86; NTMT1 MTase-Glo SAH luminescence, purified enzyme; Potency, µM (titrated, usually from 114 µM), without a hit: top-dose activity change, negative = inhibition, most hits filed as inhibitors; 59,000 tested, 2.5% active; AID 1645870;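 also: potency is read from the fitted curve at half-maximal effect; plate controls were DMSO vehicle for no effect and no enzyme for full effect; nearly all actives have a fitted effect of over 65% in size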
GALC G270D up: enhancers of human galactocerebrosidase G270D mutant activity in cells | 145M-Twi-hGALC-G270D cells (Twitcher mouse brain line with human GALC G270D), HMU-beta-Gal fluorescence, 48 h | Potency, µM (doses to about 57.5 µM), actives largely listed as activators | 45,000 tested, 0.1% active | AID 1159614; also: potency is read from the fitted curve at half-maximal effect; 0% is about no effect; nearly all actives have a fitted effect of over 65% in size
Target sequence (P54803 whole entry G286D): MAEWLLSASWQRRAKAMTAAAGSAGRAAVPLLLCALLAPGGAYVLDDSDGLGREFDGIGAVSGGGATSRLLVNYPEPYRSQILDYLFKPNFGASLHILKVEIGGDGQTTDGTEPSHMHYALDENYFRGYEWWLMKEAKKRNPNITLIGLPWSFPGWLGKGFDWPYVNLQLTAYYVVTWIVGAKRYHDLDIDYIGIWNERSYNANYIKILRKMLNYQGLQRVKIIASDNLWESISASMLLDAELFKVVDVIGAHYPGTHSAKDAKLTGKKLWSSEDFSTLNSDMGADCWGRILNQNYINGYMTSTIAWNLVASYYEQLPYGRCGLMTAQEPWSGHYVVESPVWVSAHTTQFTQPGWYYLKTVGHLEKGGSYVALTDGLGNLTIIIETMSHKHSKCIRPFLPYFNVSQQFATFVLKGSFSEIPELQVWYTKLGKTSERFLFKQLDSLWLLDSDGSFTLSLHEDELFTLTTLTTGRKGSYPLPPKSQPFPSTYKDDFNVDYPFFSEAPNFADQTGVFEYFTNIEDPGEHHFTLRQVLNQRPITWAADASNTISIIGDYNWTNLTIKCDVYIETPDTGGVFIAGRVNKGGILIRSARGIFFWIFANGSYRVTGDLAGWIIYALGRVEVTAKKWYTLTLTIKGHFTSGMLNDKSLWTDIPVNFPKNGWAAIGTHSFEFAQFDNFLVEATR
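Brain-derived Twitcher mouse 145M-Twi cells stably expressing human GALC-G270D or wild-type GALC, treated live, then residual GALC activity read by fluorescence of HMU-b-Gal substrate (0.1 mM final) in citrate-phosphate buffer pH 5.2 with sodium taurocholate. Signal increase indicates enhancement.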
p53null 39C kill: selectivity test: cytotoxicity in p53 null cells, nonpermissive temperature | Potency, µM (top dose mostly 46.1 µM), without a hit: top-dose activity, negative = cell killing, hits mostly cytotoxic | AID 904 | 55,000 tested, 0.97% active | H1299 p53-null (neo) cells, 39C, ATPlite viability, 24 h;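 also: potency is read from the fitted curve at half-maximal effect; 0% = DMSO only and -100% = full killing by 100 µM tamoxifen; nearly all actives have a fitted effect of over 50% in size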
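Temperature-shift cytotoxicity format: compound titrations on p53-null or A138V-expressing H1299 cells held 24 hr at 39C, cell ATP then measured, AC50 from Hill model.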
FH mod: Identification of activators of human fumarate hydratase by quantitative high-throughput screening; FH coupled MDH/diaphorase resazurin fluorescence, 15 min; Potency, µM (series often up to 79.9 µM), inactives show at the highest dose activity change, negative = inhibition, usual class: inhibitors; 54,000 tested, 0.22% active; also: potency is read from the fitted curve at half-maximal effect; % is scaled to controls: 0 for no effect and ±100 for the full control effect; the screen sought activators but most active calls are inhibition curves; nearly all actives have a fitted effect of over 45% in size
p53null 32C tox: p53 null cell cytotoxicity, permissive temperature; Potency, µM (top dose mostly 46.1 µM), for the others: top-dose activity change, negative = cytotoxicity, actives largely listed as cytotoxic; 55,000 tested, 0.62% active; H1299-neo p53 null cells, ATP luminescence, 24 h, 32C; AID 903;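 also: potency is read from the fitted curve at half-maximal effect; 0% = DMSO only and -100% = full killing by 100 µM tamoxifen; nearly all actives have a fitted effect of over 55% in size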
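Cytotoxicity: H1299-neo (no p53), 32C, 24 h treatment. Concentrations up to 46 uM. Readout cellular ATP, luminescence. Normalization to DMSO basal and tamoxifen 100 uM maximal kill.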
DRV1 agonist: activates human resolvin D1 receptor GPR32; CHO-K1 GPR32 beta-arrestin PathHunter luminescence, 90 min; zero percent set by DMSO-only wells; activation, % at 76.9 µM; O75388; 48,000 tested, 2.5% active;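 active = activation of at least 60% and not above a set upper limit, about 1 call in 100 departs from these limits; inconclusive = activation of 40% to 60%, or above that upper limit; inactive = activation under 40%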; also: 0% is about no effect
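Beta-arrestin recruitment read-out: luminescence from complemented beta-Gal in CHO-K1 GPR32 PathHunter cells, measured 1 h after detection reagent at ambient temperature following 90 min compound exposure at 37 °C; DMSO served as basal (EC0) control.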
Numbers without * were called inactive; i = inactive; ? = inconclusive; · = not tested or not shown; ! = not active in a repeat; [ ] = remark or other dose. Unless noted, calls follow the shape of the dose curve; as a rule, active = well fitted curve in the direction sought with a large enough effect; inconclusive = small, poorly fitted or top-dose-only effect, or another doubt; inactive = no such curve, though single readings can be large; an effect the other way counts as inactive or inconclusive.

SMILES | NTMT1 inhibitor | GALC G270D up | p53null 39C kill | FH mod | p53null 32C tox | DRV1 agonist
Cc1ccc(NC(=O)c2cc(S(=O)(=O)N3CCC(C)CC3)cn2C)cc1Cl | 89.1µM* | ? | 7.8% | -3.7% | 7.6% | -0.8
Cc1ccsc1/C=C/C1=NCCCN1C | 12.6µM* | i | · | 3.4%[53.3 µM] | · | 2.6
CCSc1nn(CC(=O)Nc2cccc(CC)c2)c(N)c1S(=O)(=O)c1ccccc1 | -5.0% | i | 28.5% | ? | -28.2% | 93.6*
CNCCN1CCC(c2cc(CN(C)C(=O)c3cccc(Oc4ccccc4)c3)ccn2)CC1 | 4.9%[29.8 µM] | · | · | 4.7%[53.3 µM] | · | ·
COc1cccc(CNc2ccc(S(=O)(=O)Nc3ncccn3)cc2)c1O | 10.4% | · | · | · | · | ·
COc1ccc(C(=O)Nc2nnc(C)s2)cc1 | -6.5% | i | ? | -4.3% | 10µM* | -9.5
CCN(CCCNC(=O)c1cc2cc3ccc(OC)cc3nc2s1)c1cccc(C)c1 | 79.4µM* | i | ? | -7.5% | ? | ?
CCNC(=O)C1CCCN(c2nnc(C)c3c(C)n(-c4ccc(C)cc4)nc23)C1 (stereo not drawn) | -1.6% | i | -17.6% | ? | 1.7% | 5.5
NC(=O)C1CCN(c2nc(-c3ccc(-c4ccccc4)cc3)cs2)CC1 | -9.1% | · | · | · | · | ·
Cc1cc(-c2nnc3n2CCC3)c(C)n1-c1ccccc1 | 3.2%[57.5 µM] | · | · | · | · | ·
CCn1cc2nc(SCc3cccc(C)c3)n(CCc3ccccc3)c(=O)c2n1 | 9.8% | i | 23.0% | 39.8µM* | 36.8% | 2.7
CN(C)c1cnc2c(O)cccc2c1 | 3.1% | · | · | · | · | ·
Cc1cc(C)cc(-n2nnc(-c3nsc(NC(=O)c4ccccc4Cl)n3)c2C)c1 | -11.7% | i | -4.3% | 10.4% | -12.0% | ?
CC(C)Oc1ccc(CNC(=O)Cn2nc(N3CCN(c4ccccc4)CC3)ccc2=O)cc1 | 89.1µM* | i | -6.1% | -3.7% | -6.5% | 67.9*
Cc1cc(CS(=O)(=O)c2ccccc2)cc(OCc2ccc(CN3CCCC3CO)cc2)c1 (stereo not drawn) | -13.6%[57.5 µM] | · | · | 8.3% | · | ·
CC(C)c1ccc(C2NC(=O)c3c(sc4c3CCN(C)C4)N2)cc1 (stereo not drawn) | 4.1% | i | 2.4% | 8.8% | -6.9% | -16.5
COc1ccc(CCn2c(C)ccc2C)cc1OC | · | · | -2.0% | · | 2.6% | ·
COc1ccc(-n2cc(-c3ccccc3)c3c(SC(C)C(C)=O)ncnc32)cc1 (stereo not drawn) | -4.5% | i | 13.7% | -22.3% | 3.7% | 99.3*
O=C(O)c1cccc(CN2C(=O)/C(=C(\c3ccccc3)c3ccc(Cl)cc3)c3ccccc32)c1 | 28.2µM* | · | · | ? | · | ·
O=C(O)Cc1cn(C2OCC(O)C(O)C2O[C@@H]2O[C@H](CO)[C@@H](O)[C@H](O)[C@H]2O)c2ccccc12 (stereo partly drawn) | 7.9%[29.8 µM] | · | · | -0.9%[53.3 µM] | · | ·
Cc1ccccc1NCc1cccn1-c1nnc(N2CCOCC2)s1 | -4.9% | i | -9.4% | -32.6% | -5.7% | 15.5
Cc1[nH]c(/C=C2\C(=O)Nc3ccc(S(=O)(=O)N(C)c4cccc(Cl)c4)cc32)c(C)c1C(=O)N1CCN(C)CC1 | -14.9% | · | · | -11.3% | · | ·
CNC(=O)c1ccc(NC(=O)c2nsc3ccccc23)cc1 | 39.8µM* | i | 5.01µM* | -8.4% | 6.31µM* | -6.8
CCN(c1cc(-c2ccc(CN3CCOCC3)cc2)cc(C(=O)NCc2c(C)cc(C)[nH]c2=O)c1C)C1CCOCC1 | 3.0% | · | · | 2.2% | · | ·
COc1ccc(CNC(=O)CCc2c(C)c3cc4c(C)coc4cc3oc2=O)cc1 | · | · | 0.0% | · | -3.4% | 68.0*
SMILES | NTMT1 inhibitor | GALC G270D up | p53null 39C kill | FH mod | p53null 32C tox | DRV1 agonist
Fc1ccc(NCc2cccn2-c2nnc(N3CCOCC3)s2)cc1 | -4.0% | i | -17.8% | -11.3% | -13.6% | 66.8*
CCc1ccc(OCC(=O)Nc2ncn[nH]2)c(Br)c1 | -9.4% | i | 1.26µM* | 1.9% | 2µM* | 2.0
COc1cc(C(O)C(CO)Oc2ccc(CCCO[C@@H]3O[C@@H](C)[C@H](O)[C@@H](O)[C@H]3O)cc2OC)ccc1O (stereo partly drawn) | 6.8%[29.8 µM] | · | · | 0.6%[53.3 µM] | · | ·
CN(C)C/C=C/C(=O)Nc1ccc(C(=O)Nc2cccc(Nc3ncc(Cl)c(-c4c[nH]c5ccccc45)n3)c2)cc1 | 50.1µM*! | · | · | 6.2% | · | ·
COc1ccc(OC)c(NC(=O)c2cc3cc4ccc(C)cc4nc3s2)c1 | 0.3% | i | -4.8% | -5.9% | -7.5% | -6.9
CCOc1ccc(NC(C)=O)cc1 | -10.4%[57.5 µM] | i | · | 5.5%[53.3 µM] | · | 0.2
CCc1cccc(NC(=O)c2nnn(Cc3ccc(SC)cc3)c2N)c1 | 12.9% | i | -2.4% | 3.8% | -5.3% | 61.7*
O=C(COc1ccccc1)Nc1ccc2nc(SCCOc3ccccc3)sc2c1 | 0.8% | i | -4.5% | -0.6% | -2.2% | -5.0
CN1CCc2c(sc3c2C(=O)NC(c2ccc(C(C)(C)C)cc2)N3)C1 (stereo not drawn) | 79.4µM* | i | 19.8% | -3.0% | -3.5% | -7.0
CCOc1ccc(-c2nc(CSCC(=O)NCc3ccc(C)cc3)c(C)o2)cc1 | 79.4µM* | i | 17.6% | -22.9% | -23.7% | -9.4
COc1cccc(O)c1CNc1ccc(S(=O)(=O)Nc2nccs2)cc1 | -3.4% | · | · | · | · | ·
O=C(Nc1ccc(C(=O)N2CCN(c3ccc(F)cc3)CC2)cc1)c1nsc2ccccc12 | 5.8% | i | -13.8% | -19.2% | -0.4% | -19.4
CC(C)(O)c1ccc2c(c1)C(O)CC1C(C)(C(=O)O)CCCC21C (stereo not drawn) | 1.7%[29.8 µM] | · | · | 8.7%[53.3 µM] | · | ·
CCCCN(C)C(=O)Cn1nc(-c2ccc(OC)cc2)ccc1=O | 7.7% | · | · | · | · | ·
NC(=O)C1CCN(c2nc(-c3ccc(F)cc3)cs2)CC1 | 79.4µM* | · | · | · | · | ·
FC(F)(F)c1ccccc1-c1nc(NCc2ccc(Br)cc2)c2ccccc2n1 | 11.1% | · | · | · | · | ·
O=C(Nc1cccc2c(=O)cc(-c3nn[nH]n3)oc12)c1ccc(OCCCCc2ccccc2)cc1 | 17.8µM* | i | · | ? | · | 93.6*
S=c1nc[nH]c2nc[nH]c12 | 25.1µM*! | i | · | -8.1%[53.3 µM] | · | -0.8
